# GDH-TPI counter-1 – GDH-TPI coupling enzyme inhibitors, primary screen, artefact control for M. tuberculosis FBA inhibitor project, biochemical, absorbance, full deck; inhibition, % at 4.8 µM; AID 588335, 2011; GDH-TPI coupled enzyme counterscreen, NADH absorbance; hit rate 1.2% among 360,000; in the data active = inhibition above about 30%;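 also: 0% = DMSO wells and 100% = wells lacking the enzyme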
# Mtb BioA inh – M. tuberculosis BioA enzyme inhibitors, primary screen, biochemical, plate reader, single point, HTS. purified M. tuberculosis BioA enzyme. inhibition, % at 9.99 µM. hit rate 0.096% among 360,000; in the data active = inhibition above about 40%
# FadD28 FP inh – inhibitors of FadD28 bisubstrate probe binding, primary screen, biochemical, fluorescence polarization, single point. Mycobacterium tuberculosis FadD28 fatty-acid-AMP ligase. AID 588549, 2011. hit rate 0.22% among 360,000. inhibition, % at 12.5 µM; in the data active = inhibition above about 8.5%, passing the limit was not always enough
# FBA Mtb inh – Mtb FBA enzyme inhibitors, primary screen, biochemical, fluorescence, strain H37Rv. Fructose-bisphosphate aldolase (Mycobacterium tuberculosis (strain ATCC 25618 / H37Rv)), …. purified M. tuberculosis FBA, fluorescence read-out. inhibition, % at 1 µM. hit rate 2.3% among 360,000. AID 588726, 2011;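 also: 0% = vehicle and 100% = reference inhibitor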
# Target sequence (P9WQA3 whole entry, looked up): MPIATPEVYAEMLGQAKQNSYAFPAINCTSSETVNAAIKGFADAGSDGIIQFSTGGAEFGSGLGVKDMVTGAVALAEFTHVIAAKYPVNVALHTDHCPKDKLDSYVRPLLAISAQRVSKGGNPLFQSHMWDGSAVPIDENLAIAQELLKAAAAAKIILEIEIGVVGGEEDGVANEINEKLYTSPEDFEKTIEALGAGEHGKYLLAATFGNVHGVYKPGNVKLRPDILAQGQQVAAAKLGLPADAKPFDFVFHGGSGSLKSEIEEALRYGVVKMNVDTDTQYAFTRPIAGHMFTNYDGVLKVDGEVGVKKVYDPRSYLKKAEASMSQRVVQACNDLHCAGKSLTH
# SARS 3CLpro inh – SARS-CoV 3CLpro protease inhibitors, primary screen, biochemical, quenched FRET; inhibition, % at 6 µM; recombinant SARS-CoV 3CLpro, quenched FRET peptide cleavage; AID 1706, 2009; Replicase polyprotein 1ab (Severe acute respiratory syndrome coronavirus), P0C6X7; hit rate 0.14% among 290,000; in the data active = inhibition above about 12%
# Mtb FBA inh conf – M. tuberculosis aldolase blockers, biochemical, fluorescence, strain H37Rv, confirmation; AID 651616, 2012; inhibition, % at 1 µM; shares compounds with FBA Mtb inh; hit rate 78% among 5,600; purified M. tuberculosis FBA, fluorescence read-out;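 also: 0% = vehicle wells and 100% = reference inhibitor wells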
# GDH-TPI counter-2 – GDH-TPI coupling enzyme inhibitors, artefact control for M. tuberculosis FBA inhibitor project, biochemical, fluorescence, high throughput. shares compounds with FBA Mtb inh. GDH-TPI coupled enzyme counterscreen. hit rate 81% among 5,600. inhibition, % at 1 µM; in the data active = inhibition above about 10%
# GDH-TPI DR – GDH-TPI coupling enzyme inhibitors, dose response, artefact control for M. tuberculosis FBA inhibitor project, biochemical, fluorescence, IC50; shares compounds with FBA Mtb inh; GDH-TPI coupled enzyme assay, artifact counterscreen; IC50, µM; hit rate 79% among 170; AID 652145, 2013; call rule not given here
# The depositor's hits bear a star; . = not tested or not shown; + = active, no number. In the library only some 3.1% were active in any assay of this set; here they are far more common. Rule as the data show it, unless noted: active = inhibition above about 27%; inactive = the rest.
SMILES,GDH-TPI counter-1,Mtb BioA inh,FadD28 FP inh,FBA Mtb inh,SARS 3CLpro inh,Mtb FBA inh conf,GDH-TPI counter-2,others
Cn1c(N)nc2nc(CCc3ccccc3)c(=O)[nH]c2c1=O,4.2,-0.6,-2.4,60.4*,1.1,7.9,1.6,
C=C(C)CNC(=S)N/N=C/c1ccc(NC(C)=O)cc1,17.9,0.5,-2.9,-3.9,0.0,.,.,
COc1ccc2c(COC(=O)CNS(=O)(=O)c3ccc(C)c(C)c3)cc(=O)oc2c1,11.1,-1.0,-0.5,72.7*,.,30.9*,27.8*,
Cc1ccc(S(=O)(=O)N(C)C[C@@H]2Oc3ccc(NS(=O)(=O)c4ccccc4)cc3C(=O)N([C@H](C)CO)C[C@@H]2C)cc1,.,-8.8,.,.,.,.,.,
CC(C)OCCCNC(=O)c1c(N)n(CC2CCCO2)c2nc3ccccc3nc12 (configuration not stated),4.9,.,2.0,48.5*,4.8,+,+,
CO[C@H]1CN(C)C(=O)c2ccc(NC(=O)c3ccccc3F)cc2OC[C@H](C)N(C(C)=O)C[C@H]1C,.,-2.0,.,.,.,.,.,
COc1ccc(-c2cc(C(=O)NC3CC3)c3ccccc3n2)cc1,0.8,-1.8,-4.6,46.1*,-0.1,104.4*,87.6*,
Cc1ccc(-n2c(=O)c3c(c4cc(C)ccc4n3C)n(CC(=O)NCC3CCCO3)c2=O)cc1 (configuration not stated),15.9,-1.5,-2.1,62.9*,.,53.7*,50.0*,
COc1cc(OC)cc(C(=O)NCCNc2nc3cc(C)cc(C)c3cc2C#N)c1,11.7,-1.1,-2.0,31.2*,-0.7,-9.2,-3.6,
CC(C)C#Cc1cnc2c(c1)C(=O)N([C@H](C)CO)C[C@H](C)[C@@H](CN(C)C(=O)CCN1CCCCC1)O2,.,1.4,.,.,.,.,.,
CC(=O)NCCNC(=O)C1Cc2c(-c3ccc4c(c3)OCO4)ccnc2O1 (configuration not stated),-8.9,1.7,-2.2,64.8*,.,18.6,-2.8,GDH-TPI DR=2.91*
Cc1ccc2c(c1)C(N1CCCC1=O)CC(c1ccco1)N2 (configuration not stated),20.9,-3.7,-1.9,30.7*,-2.9,5.6,-1.6,
Cc1cccc(N/C=C/C(=O)c2ccc(Cl)cc2)c1,10.0,-2.7,2.0,0.5,0.5,.,.,
CCc1cc(=O)oc2cc(C)cc(OCC(=O)NC(Cc3ccc(Cl)cc3)C(=O)O)c12 (configuration not stated),2.1,0.2,-3.9,61.0*,6.9,44.4*,43.0*,
CCOc1cc(C2Nc3ccccc3C(=O)N2c2ccccc2)c(Br)cc1OCC(=O)O (configuration not stated),8.9,2.7,0.1,38.8*,1.1,104.8*,84.4*,
COc1cccc(-c2nn(-c3ccc(F)cc3)cc2C(=O)NCC2CCCO2)c1 (configuration not stated),-9.3,-0.3,-1.9,47.2*,.,+,+,
CC(=O)Nc1ccc(NC(=O)C2Cc3c(-c4ccc5c(c4)OCO5)ccnc3O2)cc1 (configuration not stated),6.2,0.6,-5.1,33.0*,.,9.4,0.9,
Cc1cc(OC(C)C(=O)NCC(O)c2ccccc2)c2c3c(c(=O)oc2c1)CCCC3 (configuration not stated),6.0,0.9,-4.0,81.1*,3.2,169.3*,130.6*,
O=c1c2ccccc2c(C=Nc2ccc(S(=O)(=O)Nc3ncccn3)cc2)c(O)n1-c1cccc(Cl)c1,.,.,.,.,-2.1,.,.,
CN(C(=O)COC(=O)c1cnc(Cl)c(Cl)c1)C1CCS(=O)(=O)C1 (configuration not stated),-6.7,1.3,-2.9,-2.3,-3.3,.,.,
COCC(=O)N(C)C[C@H]1Oc2cc(-c3ccccc3F)ccc2S(=O)(=O)N([C@@H](C)CO)C[C@H]1C,.,-3.6,.,.,.,.,.,
Cc1cc(=O)n2c(ccc3ccccc32)c1C#N,-6.9,1.2,-2.7,-2.0,-8.6,.,.,
COc1ccc(C2CC(c3ccncc3)=NN2c2ccc(S(N)(=O)=O)cc2)cc1 (configuration not stated),11.5,7.9,-6.1,68.4*,.,108.6*,87.6*,
Nc1c(C(=O)O)ccc2c1C(=O)c1ccccc1C2=O,-0.6,.,2.0,-14.8,8.1,.,.,
CCCCc1cc(=O)oc2cc(C)cc(OCC(=O)NCc3ccccn3)c12,-5.5,2.1,-4.6,63.7*,-4.4,46.5*,38.8*,
SMILES,GDH-TPI counter-1,Mtb BioA inh,FadD28 FP inh,FBA Mtb inh,SARS 3CLpro inh,Mtb FBA inh conf,GDH-TPI counter-2,others
CNC(=O)C1Cc2c(-c3ccc(Cl)cc3)ccnc2O1 (configuration not stated),-2.6,8.7,-1.6,-0.4,.,.,.,
CCCNC(=O)N1[C@@H](C#N)[C@@H](c2ccc(C#Cc3ccc(F)cc3)cc2)[C@@H]1CO,.,-2.4,.,.,.,.,.,
COc1cccc2[nH]c3c(Cl)ncnc3c12,11.1,.,0.3,40.8*,-0.2,162.7*,143.8*,
O=C(COc1ccc2c(c1)C(=O)CC1(CCCCC1)O2)NCc1ccccn1,14.0,4.7,-0.7,37.5*,-4.6,82.2*,57.7*,
CCc1nc2c(c(=O)[nH]1)C(CC)(CC)Cc1ccccc1-2,6.8,-0.9,-2.0,0.3,-0.7,.,.,
COc1ccc(S(=O)(=O)N(C)C[C@@H]2Oc3c(NS(=O)(=O)c4ccc(C)cc4)cccc3C(=O)N([C@H](C)CO)C[C@@H]2C)cc1,.,-1.0,.,.,.,.,.,
CCOc1ccc(C(=O)C[n+]2cccc3cc(C)ccc32)cc1,12.4,-3.0,0.0,1.2,2.6,.,.,
CCN1c2ccccc2-c2nc3ccccc3n2C1c1ccccn1 (configuration not stated),6.0,2.0,-2.6,50.8*,5.3,+,+,
O=C(Nc1ccc(Cl)c(Cl)c1)Nc1ccccc1C(=O)O,-1.3,2.1,-7.8,52.5*,6.2,34.5*,19.4*,
CC(C)C(=O)Nc1ccc2c(c1)C(=O)N(C)[C@H]1CC[C@@H](CC(=O)NCc3cccc(F)c3)O[C@H]1CO2,.,-3.0,.,.,.,.,.,
CCN1[C@@H]2c3ccc(-c4cccc(F)c4)c(=O)n3C[C@@H]2[C@@H](CO)[C@@H]1C(=O)N[C@@H](C)c1ccccc1,.,3.8,.,.,.,.,.,
COc1cc(O)c(C=NN2C(=O)CSC2=S)c(OC)c1,14.7,-1.0,-2.5,-0.1,.,.,.,
CCN1c2ccccc2-c2nc3ccccc3n2C1c1cccnc1 (configuration not stated),9.8,.,-1.9,68.1*,-2.8,96.5*,83.7*,
C=CCSc1nnc(-c2sc(-c3ccccc3)nc2C)n1C,12.8,.,0.5,63.6*,7.3,2.3,-3.5,
Cc1ccc2c(C)cc[n+](CCCS(=O)(=O)[O-])c2c1,12.6,-4.5,-1.0,43.5*,2.7,13.1,5.0,GDH-TPI DR=>10
CCCC(=O)Nc1ccc2c(c1)nc1n2CCN(CCOC)C1,4.7,0.6,-1.7,33.4*,1.9,+,178.8*,

# High-throughput results deposited in PubChem by several laboratories.
